# In paper PMC11062922 (Nature Chemical Biology, 2023):
# Like-named read-outs stand apart in the source and are kept apart here.
# Tests used:
# STK3 = settings: read-out: apparent Kd, n = 1
# STK4 = settings: read-out: apparent Kd, n = 1
# [1] = compound concentrations:100 nM and 1000 nM (sheet 'Lestaurtinib' of Supplementary Table 1),run:Lestaurtinib_02367_R1,Plate:MR003
# [2] = compound concentrations:100 nM and 1000 nM (sheet 'Lestaurtinib' of Supplementary Table 1),run:Lestaurtinib_02367_R2,Plate:MR003
# [3] = compound concentrations:100 nM and 1000 nM (sheet 'Lestaurtinib' of Supplementary Table 1),run:Lestaurtinib_02367_R3,Plate:MR003
# [4] = compound concentrations:100 nM and 1000 nM (sheet 'Lestaurtinib' of Supplementary Table 1),run:Lestaurtinib_02381_R1,Plate:MR004
# [5] = compound concentrations:100 nM and 1000 nM (sheet 'Lestaurtinib' of Supplementary Table 1),run:Lestaurtinib_02381_R2,Plate:MR004
# [6] = compound concentrations:100 nM and 1000 nM (sheet 'Lestaurtinib' of Supplementary Table 1),run:Lestaurtinib_02407_R3,Plate:MR005
# [7] = compound concentrations:100 nM and 1000 nM (sheet 'Lestaurtinib' of Supplementary Table 1),run:Lestaurtinib_02422_R1,Plate:MR006
# [8] = compound concentrations:100 nM and 1000 nM (sheet 'Lestaurtinib' of Supplementary Table 1),run:Lestaurtinib_02422_R2,Plate:MR006
# [9] = compound concentrations:100 nM and 1000 nM (sheet 'Lestaurtinib' of Supplementary Table 1),run:Lestaurtinib_02437_R1,Plate:MR007
# [10] = compound concentrations:100 nM and 1000 nM (sheet 'Lestaurtinib' of Supplementary Table 1),run:Lestaurtinib_02437_R2,Plate:MR007
# [11] = compound concentrations:100 nM and 1000 nM (sheet 'Lestaurtinib' of Supplementary Table 1),run:Lestaurtinib_02438_R1,Plate:MR008
# [12] = compound concentrations:100 nM and 1000 nM (sheet 'Lestaurtinib' of Supplementary Table 1),run:Lestaurtinib_02443_R1,Plate:MR009
# [13] = compound concentrations:100 nM and 1000 nM (sheet 'Lestaurtinib' of Supplementary Table 1),run:Lestaurtinib_02473_R2,Plate:MR010
substance,measurement,setting,value
Lestaurtinib,potency estimated from few doses,STK3; [1],39.1 nM
same,potency estimated from few doses,STK3; [2],37.3 nM
same,potency estimated from few doses,STK3; [3],42.9 nM
same,potency estimated from few doses,STK3; [4],32.9 nM
same,potency estimated from few doses,STK3; [5],38.2 nM
same,potency estimated from few doses,"STK3; compound concentrations:100 nM and 1000 nM (sheet 'Lestaurtinib' of Supplementary Table 1),run:Lestaurtinib_02407_R1,Plate:MR005",40 nM
same,potency estimated from few doses,"STK3; compound concentrations:100 nM and 1000 nM (sheet 'Lestaurtinib' of Supplementary Table 1),run:Lestaurtinib_02407_R2,Plate:MR005",29.8 nM
same,potency estimated from few doses,STK3; [6],30.1 nM
same,potency estimated from few doses,STK3; [7],51.1 nM
same,potency estimated from few doses,STK3; [8],62.7 nM
same,potency estimated from few doses,STK3; [9],38.1 nM
same,potency estimated from few doses,STK3; [10],50.7 nM
same,potency estimated from few doses,STK3; [11],29.8 nM
same,potency estimated from few doses,STK3; [12],41.6 nM
same,potency estimated from few doses,"STK3; compound concentrations:100 nM and 1000 nM (sheet 'Lestaurtinib' of Supplementary Table 1),run:Lestaurtinib_02443_R2,Plate:MR009",39.1 nM
same,potency estimated from few doses,"STK3; compound concentrations:100 nM and 1000 nM (sheet 'Lestaurtinib' of Supplementary Table 1),run:Lestaurtinib_02473_R1,Plate:MR010",47.3 nM
same,potency estimated from few doses,STK3; [13],42.2 nM
same,potency estimated from few doses,"STK3; compound concentrations:100 nM and 1000 nM (sheet 'Lestaurtinib' of Supplementary Table 1),run:Lestaurtinib_02482_R1,Plate:MR011",27.1 nM
same,potency estimated from few doses,"STK3; compound concentrations:100 nM and 1000 nM (sheet 'Lestaurtinib' of Supplementary Table 1),run:Lestaurtinib_02482_R2,Plate:MR011",44.7 nM
same,potency estimated from few doses,"STK3; compound concentrations:100 nM and 1000 nM (sheet 'Lestaurtinib' of Supplementary Table 1),run:Lestaurtinib_02482_R3,Plate:MR011",40.8 nM
same,potency estimated from few doses,"STK3; compound concentrations:100 nM and 1000 nM (sheet 'Lestaurtinib' of Supplementary Table 1),run:Lestaurtinib_02487_R1,Plate:MR012",28.6 nM
same,potency estimated from few doses,"STK3; compound concentrations:100 nM and 1000 nM (sheet 'Lestaurtinib' of Supplementary Table 1),run:Lestaurtinib_02487_R3,Plate:MR012",38.9 nM
same,potency estimated from few doses,"STK3; compound concentrations:100 nM and 1000 nM (sheet 'Lestaurtinib' of Supplementary Table 1),run:Lestaurtinib_02496_R1,Plate:MR013",45 nM
same,potency estimated from few doses,"STK3; compound concentrations:100 nM and 1000 nM (sheet 'Lestaurtinib' of Supplementary Table 1),run:Lestaurtinib_02496_R3,Plate:MR013",48.7 nM
same,potency estimated from few doses,"STK3; compound concentrations:100 nM and 1000 nM (sheet 'Lestaurtinib' of Supplementary Table 1),run:Lestaurtinib_02566_R2,Plate:MR014",41 nM
same,potency estimated from few doses,"STK3; compound concentrations:100 nM and 1000 nM (sheet 'Lestaurtinib' of Supplementary Table 1),run:Lestaurtinib_02566_R3,Plate:MR014",24.5 nM
same,potency estimated from few doses,"STK3; compound concentrations:100 nM and 1000 nM (sheet 'Lestaurtinib' of Supplementary Table 1),run:Lestaurtinib_02572_R2,Plate:MR015",50.4 nM
same,potency estimated from few doses,"STK3; compound concentrations:100 nM and 1000 nM (sheet 'Lestaurtinib' of Supplementary Table 1),run:Lestaurtinib_02572_R3,Plate:MR015",58.4 nM
same,potency estimated from few doses,"STK3; compound concentrations:100 nM and 1000 nM (sheet 'Lestaurtinib' of Supplementary Table 1),run:Lestaurtinib_02577_R1,Plate:MR016",36 nM
same,potency estimated from few doses,"STK3; compound concentrations:100 nM and 1000 nM (sheet 'Lestaurtinib' of Supplementary Table 1),run:Lestaurtinib_02577_R2,Plate:MR016",45 nM
same,potency estimated from few doses,"STK3; compound concentrations:100 nM and 1000 nM (sheet 'Lestaurtinib' of Supplementary Table 1),run:Lestaurtinib_02584_R1,Plate:MR017",38.6 nM
same,potency estimated from few doses,"STK3; compound concentrations:100 nM and 1000 nM (sheet 'Lestaurtinib' of Supplementary Table 1),run:Lestaurtinib_02584_R3,Plate:MR017",47.5 nM
same,potency estimated from few doses,"STK3; compound concentrations:100 nM and 1000 nM (sheet 'Lestaurtinib' of Supplementary Table 1),run:Lestaurtinib_02601_R1,Plate:MR018",59.1 nM
same,potency estimated from few doses,"STK3; compound concentrations:100 nM and 1000 nM (sheet 'Lestaurtinib' of Supplementary Table 1),run:Lestaurtinib_02601_R2,Plate:MR018",39.6 nM
same,potency estimated from few doses,"STK3; compound concentrations:100 nM and 1000 nM (sheet 'Lestaurtinib' of Supplementary Table 1),run:Lestaurtinib_02606_R2,Plate:MR019",46.2 nM
same,potency estimated from few doses,"STK3; compound concentrations:100 nM and 1000 nM (sheet 'Lestaurtinib' of Supplementary Table 1),run:Lestaurtinib_02606_R3,Plate:MR019",47.4 nM
same,potency estimated from few doses,"STK3; compound concentrations:100 nM and 1000 nM (sheet 'Lestaurtinib' of Supplementary Table 1),run:Lestaurtinib_02624_R1,Plate:MR020",53.2 nM
same,potency estimated from few doses,"STK3; compound concentrations:100 nM and 1000 nM (sheet 'Lestaurtinib' of Supplementary Table 1),run:Lestaurtinib_02624_R2,Plate:MR020",42.5 nM
same,potency estimated from few doses,"STK3; compound concentrations:100 nM and 1000 nM (sheet 'Lestaurtinib' of Supplementary Table 1),run:Lestaurtinib_02624_R3,Plate:MR020",40.4 nM
same,potency estimated from few doses,"STK3; compound concentrations:100 nM and 1000 nM (sheet 'Lestaurtinib' of Supplementary Table 1),run:Lestaurtinib_02724_R1,Plate:MR021",44.8 nM
same,potency estimated from few doses,"STK3; compound concentrations:100 nM and 1000 nM (sheet 'Lestaurtinib' of Supplementary Table 1),run:Lestaurtinib_02724_R2,Plate:MR021",42.8 nM
same,potency estimated from few doses,"STK3; compound concentrations:100 nM and 1000 nM (sheet 'Lestaurtinib' of Supplementary Table 1),run:Lestaurtinib_02724_R3,Plate:MR021",38.4 nM
same,potency estimated from few doses,"STK3; compound concentrations:100 nM and 1000 nM (sheet 'Lestaurtinib' of Supplementary Table 1),run:Lestaurtinib_02748_R1,Plate:MR024",35.8 nM
same,potency estimated from few doses,"STK3; compound concentrations:100 nM and 1000 nM (sheet 'Lestaurtinib' of Supplementary Table 1),run:Lestaurtinib_02748_R3,Plate:MR024",40.1 nM
same,potency estimated from few doses,"STK3; compound concentrations:100 nM and 1000 nM (sheet 'Lestaurtinib' of Supplementary Table 1),run:Lestaurtinib_02765_R1,Plate:MR026",38.6 nM
same,potency estimated from few doses,"STK3; compound concentrations:100 nM and 1000 nM (sheet 'Lestaurtinib' of Supplementary Table 1),run:Lestaurtinib_02765_R2,Plate:MR026",37.7 nM
same,potency estimated from few doses,"STK3; compound concentrations:100 nM and 1000 nM (sheet 'Lestaurtinib' of Supplementary Table 1),run:Lestaurtinib_02766_R3,Plate:MR027",42.9 nM
same,potency estimated from few doses,"STK3; compound concentrations:100 nM and 1000 nM (sheet 'Lestaurtinib' of Supplementary Table 1),run:Lestaurtinib_02768_R1,Plate:MR028",31.9 nM
same,potency estimated from few doses,"STK3; compound concentrations:100 nM and 1000 nM (sheet 'Lestaurtinib' of Supplementary Table 1),run:Lestaurtinib_02768_R3,Plate:MR028",40.1 nM
same,potency estimated from few doses,"STK3; compound concentrations:100 nM and 1000 nM (sheet 'Lestaurtinib' of Supplementary Table 1),run:Lestaurtinib_02795_R1,Plate:MR022",43.4 nM
same,potency estimated from few doses,"STK3; compound concentrations:100 nM and 1000 nM (sheet 'Lestaurtinib' of Supplementary Table 1),run:Lestaurtinib_02795_R2,Plate:MR022",27.8 nM
same,potency estimated from few doses,"STK3; compound concentrations:100 nM and 1000 nM (sheet 'Lestaurtinib' of Supplementary Table 1),run:Lestaurtinib_02795_R3,Plate:MR022",141 nM
same,potency estimated from few doses,"STK3; compound concentrations:100 nM and 1000 nM (sheet 'Lestaurtinib' of Supplementary Table 1),run:Lestaurtinib_02802_R1,Plate:MR029",22.4 nM
same,potency estimated from few doses,"STK3; compound concentrations:100 nM and 1000 nM (sheet 'Lestaurtinib' of Supplementary Table 1),run:Lestaurtinib_02802_R3,Plate:MR029",47.8 nM
same,potency estimated from few doses,"STK3; compound concentrations:100 nM and 1000 nM (sheet 'Lestaurtinib' of Supplementary Table 1),run:Lestaurtinib_02896_R1,Plate:MR030",38.8 nM
same,potency estimated from few doses,"STK3; compound concentrations:100 nM and 1000 nM (sheet 'Lestaurtinib' of Supplementary Table 1),run:Lestaurtinib_02896_R2,Plate:MR030",37.2 nM
same,potency estimated from few doses,"STK3; compound concentrations:100 nM and 1000 nM (sheet 'Lestaurtinib' of Supplementary Table 1),run:Lestaurtinib_02896_R3,Plate:MR030",37.9 nM
same,potency estimated from few doses,"STK3; compound concentrations:100 nM and 1000 nM (sheet 'Lestaurtinib' of Supplementary Table 1),run:Lestaurtinib_03172_R1,Plate:MR031",35 nM
same,potency estimated from few doses,"STK3; compound concentrations:100 nM and 1000 nM (sheet 'Lestaurtinib' of Supplementary Table 1),run:Lestaurtinib_03172_R3,Plate:MR031",39.7 nM
same,potency estimated from few doses,"STK3; compound concentrations:100 nM and 1000 nM (sheet 'Lestaurtinib' of Supplementary Table 1),run:Lestaurtinib_03252_R2,Plate:MR032",48.1 nM
same,potency estimated from few doses,"STK3; compound concentrations:100 nM and 1000 nM (sheet 'Lestaurtinib' of Supplementary Table 1),run:Lestaurtinib_03260_R3,Plate:MR033",36.6 nM
same,potency estimated from few doses,"STK4; compound concentrations:100 nM and 1000 nM (sheet 'Lestaurtinib' of Supplementary Table 1),run:Lestaurtinib_02339_R1,Plate:MR001",42 nM
same,potency estimated from few doses,"STK4; compound concentrations:100 nM and 1000 nM (sheet 'Lestaurtinib' of Supplementary Table 1),run:Lestaurtinib_02339_R2,Plate:MR001",40.1 nM
same,potency estimated from few doses,"STK4; compound concentrations:100 nM and 1000 nM (sheet 'Lestaurtinib' of Supplementary Table 1),run:Lestaurtinib_02339_R3,Plate:MR001",27.7 nM
same,potency estimated from few doses,"STK4; compound concentrations:100 nM and 1000 nM (sheet 'Lestaurtinib' of Supplementary Table 1),run:Lestaurtinib_02364_R1,Plate:MR002",35.9 nM
same,potency estimated from few doses,"STK4; compound concentrations:100 nM and 1000 nM (sheet 'Lestaurtinib' of Supplementary Table 1),run:Lestaurtinib_02364_R2,Plate:MR002",43 nM
same,potency estimated from few doses,"STK4; compound concentrations:100 nM and 1000 nM (sheet 'Lestaurtinib' of Supplementary Table 1),run:Lestaurtinib_02364_R3,Plate:MR002",43.2 nM
same,potency estimated from few doses,STK4; [1],35.7 nM
same,potency estimated from few doses,STK4; [2],35 nM
same,potency estimated from few doses,STK4; [3],39.1 nM
same,potency estimated from few doses,STK4; [4],35.8 nM
same,potency estimated from few doses,STK4; [5],36.2 nM
same,potency estimated from few doses,STK4; [6],33 nM
same,potency estimated from few doses,STK4; [7],44.8 nM
same,potency estimated from few doses,STK4; [8],50.1 nM
same,potency estimated from few doses,"STK4; compound concentrations:100 nM and 1000 nM (sheet 'Lestaurtinib' of Supplementary Table 1),run:Lestaurtinib_02422_R3,Plate:MR006",45.3 nM
same,potency estimated from few doses,STK4; [9],42 nM
same,potency estimated from few doses,STK4; [10],41.6 nM
same,potency estimated from few doses,"STK4; compound concentrations:100 nM and 1000 nM (sheet 'Lestaurtinib' of Supplementary Table 1),run:Lestaurtinib_02437_R3,Plate:MR007",4.01 nM
same,potency estimated from few doses,STK4; [11],36.6 nM
same,potency estimated from few doses,"STK4; compound concentrations:100 nM and 1000 nM (sheet 'Lestaurtinib' of Supplementary Table 1),run:Lestaurtinib_02438_R3,Plate:MR008",38.2 nM
same,potency estimated from few doses,STK4; [12],38.6 nM
same,potency estimated from few doses,"STK4; compound concentrations:100 nM and 1000 nM (sheet 'Lestaurtinib' of Supplementary Table 1),run:Lestaurtinib_02443_R3,Plate:MR009",36.6 nM
same,potency estimated from few doses,STK4; [13],44.6 nM
same,potency estimated from few doses,"STK4; compound concentrations:100 nM and 1000 nM (sheet 'Lestaurtinib' of Supplementary Table 1),run:Lestaurtinib_02473_R3,Plate:MR010",37.7 nM
